The structures appear in SMILES notation. This is part of a sample that, as a whole, favours compounds with a hit. Of some 83,000 tested, about 20% had one in any assay.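 Results are percent growth after 48 hours of single-concentration exposure. 100 means growth as in untreated cells, lower positive values show inhibition; negative values down to -100 show cell death.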 Values without a mark were called inactive. Activity calls are given as the source filed them. Rule for the calls: active = growth percent below 10; inactive = the rest.

Test systems include NCI-H23 lung; NCI-H226 lung; NCI-H322M lung; HOP-62 NSCLC; NCI-H460 lung; HOP-92 NSCLC; NCI-H522 lung; A549/ATCC NSCLC; 786-0 renal; COLO 205 colon; DU-145 prostate; K-562 leukemia; MALME-3M melanoma; MDA-MB-231 breast; RXF 393 renal; SF-268 CNS; SF-295 CNS; SF-539 CNS; UACC-257 melanoma; M14 melanoma.
Holding throughout (assay): NCI-60 one-dose screen, 48 h (100 = growth as untreated, 0 = no growth, -100 = all killed)
What all share (conditions): 10 µM unless noted

`Cc1csc(/N=C(N)/N=C(\N)c2cccc(Br)c2)n1`: the growth in the assay with NCI-H23 lung is 89.1%; in the assay with NCI-H226 lung, 88.9%; in the assay with NCI-H322M lung, 95.6%; with HOP-62 NSCLC it was 85.3%; in the assay on NCI-H460 lung, 98.1%; in the assay on HOP-92 NSCLC, 69.9%. The growth was 80% in the assay on NCI-H522 lung; 101% in the assay on A549/ATCC NSCLC; 97.3% in the assay on 786-0 renal; 95.3% in the assay with COLO 205 colon; 105% in the assay on DU-145 prostate; 57% in the assay with K-562 leukemia. Besides, the growth was 97.7% in the assay on MALME-3M melanoma; 96% with MDA-MB-231 breast; 94.1% with RXF 393 renal; 91.7% with SF-268 CNS; 94.1% in the assay with SF-295 CNS; 92.6% in the assay with SF-539 CNS. Further, the growth in the assay on UACC-257 melanoma is 102%; in the assay on M14 melanoma it was 86.6%.
Turning to `Cc1ccc(S(=O)(=O)c2nc(-c3ccc(F)cc3)oc2S(C)(=O)=O)cc1`, the growth was 71.2% in the assay on NCI-H23 lung; 83.6% in the assay on NCI-H226 lung; 95.9% with NCI-H322M lung; 99.8% in the assay on HOP-62 NSCLC; 101% in the assay with NCI-H460 lung; 63% in the assay with HOP-92 NSCLC. For the same compound, the growth with NCI-H522 lung was 61%; with A549/ATCC NSCLC, 96.4%; in the assay on 786-0 renal, 80.6%; in the assay on COLO 205 colon, 95.1%; in the assay with DU-145 prostate it was 77%; with K-562 leukemia it was 1.76% (active). In addition, the growth with MALME-3M melanoma is -45.6% (active); with MDA-MB-231 breast it was 65%; with RXF 393 renal, 40.3%; in the assay on SF-268 CNS, 95.1%; in the assay on SF-295 CNS, 95.4%; in the assay with SF-539 CNS, 58.1%. The growth with UACC-257 melanoma is 90.3%; in the assay with M14 melanoma, 64%.
`CN1CCN(Cc2ccc(NC(=O)c3cncc(C#Cc4cnc5ccc(N6CCOCC6)nn45)c3)cc2C(F)(F)F)CC1`: the growth in the assay on NCI-H23 lung is -65.9% (active); in the assay with NCI-H226 lung, -62.3% (active); with NCI-H322M lung, -11.3% (active); in the assay with HOP-62 NSCLC, -79.7% (active); with NCI-H460 lung, -80.6% (active); in the assay with HOP-92 NSCLC, -25.6% (active). For the same compound, the growth in the assay with NCI-H522 lung is -79.2% (active); in the assay on A549/ATCC NSCLC it was -84.9% (active); in the assay on 786-0 renal, -80.7% (active); in the assay with COLO 205 colon, -87.3% (active); in the assay on DU-145 prostate it was -84.7% (active); with K-562 leukemia it was -0.943% (active). The growth was -86.2% (active) in the assay with MALME-3M melanoma; -56.4% (active) with MDA-MB-231 breast; -77.9% (active) in the assay with RXF 393 renal; -62.1% (active) with SF-268 CNS; -84.8% (active) in the assay with SF-295 CNS; -90.8% (active) with SF-539 CNS. For the same compound, the growth in the assay with UACC-257 melanoma was -29.5% (active); in the assay with M14 melanoma, -74.4% (active).
`C[C@]12CC[C@H]3[C@@H](CC=C4C[C@@H](O)CC[C@@]43C)[C@@H]1CC[C@@H]2[C@](C)(O)CCc1cccnc1`: the growth in the assay with NCI-H23 lung is 52.5%; in the assay on NCI-H226 lung, 73.4%; with NCI-H322M lung it was 79.5%; in the assay with HOP-62 NSCLC, 61.3%; in the assay on NCI-H460 lung, 63.5%; in the assay on HOP-92 NSCLC it was 66.8%. The growth with NCI-H522 lung is 36.6%; in the assay on A549/ATCC NSCLC it was 70.1%; with 786-0 renal, 80.8%; in the assay on COLO 205 colon, 70.8%; with DU-145 prostate it was 53.5%; in the assay on K-562 leukemia it was 26.4%. The growth is 47% in the assay on MALME-3M melanoma; 77.2% with MDA-MB-231 breast; 66.4% in the assay on RXF 393 renal; 70.7% in the assay with SF-268 CNS; 45% in the assay with SF-295 CNS; 66.2% in the assay on SF-539 CNS. Moreover, the results for the growth in the assay with UACC-257 melanoma and in the assay on M14 melanoma were 53.8% and 85.6%, respectively.
Consider `NCCNC(=O)c1cccc(COc2ccccc2NC(=O)c2cc(Cl)c(Cl)[nH]2)c1`, for which the growth in the assay with NCI-H23 lung is 98.1%; in the assay on NCI-H226 lung it was 96.4%; with NCI-H322M lung it was 102%; in the assay with HOP-62 NSCLC, 104%; in the assay with NCI-H460 lung, 104%; in the assay on HOP-92 NSCLC, 107%. Further, the growth was 104% in the assay with NCI-H522 lung; 98.6% in the assay with A549/ATCC NSCLC; 90.3% in the assay on 786-0 renal; 113% in the assay on COLO 205 colon; 92.6% with DU-145 prostate; 5.92% (active) in the assay on K-562 leukemia. Also, the growth is 100% with MALME-3M melanoma; 106% in the assay with MDA-MB-231 breast; 93.5% in the assay with RXF 393 renal; 90.2% in the assay with SF-268 CNS; 105% with SF-295 CNS; 97.6% with SF-539 CNS. Besides, the growth was 98.9% with UACC-257 melanoma and 101% in the assay on M14 melanoma.
Consider `CNc1sc(S(=O)(=O)NC)nc1S(=O)(=O)c1ccc(C)cc1`, for which the growth in the assay with NCI-H23 lung was 102%; in the assay on NCI-H226 lung it was 92.5%; in the assay with NCI-H322M lung, 96.4%; with HOP-62 NSCLC, 99.4%; in the assay on NCI-H460 lung, 109%; in the assay with HOP-92 NSCLC, 84.9%. Besides, the growth in the assay with NCI-H522 lung was 94.5%; in the assay on A549/ATCC NSCLC, 98.8%; in the assay on 786-0 renal, 99.4%; with COLO 205 colon, 112%; with DU-145 prostate, 107%; in the assay with K-562 leukemia it was 97.5%. The growth with MALME-3M melanoma is 110%; in the assay with MDA-MB-231 breast it was 101%; in the assay with RXF 393 renal it was 108%; with SF-268 CNS, 103%; with SF-295 CNS, 93.6%; in the assay with SF-539 CNS, 98.6%. For the same compound, the values for the growth in the assay on UACC-257 melanoma and with M14 melanoma were 100% and 101%, respectively.
Regarding `CCOC(=O)c1c(NC(=O)c2cccc(C(F)(F)F)c2)sc2c1CCC(=O)C2`, the growth with NCI-H23 lung was 16%; in the assay with NCI-H226 lung it was 71.8%; with NCI-H322M lung it was 95.1%; in the assay with HOP-62 NSCLC it was 31.8%; in the assay on NCI-H460 lung, 27.9%; with HOP-92 NSCLC it was 29.9%. Besides, the growth in the assay with NCI-H522 lung was -4% (active); in the assay with A549/ATCC NSCLC, 28.9%; in the assay with 786-0 renal it was 98.4%; with COLO 205 colon, 15.8%; with DU-145 prostate it was 94.8%; in the assay with K-562 leukemia it was 5.25% (active). In addition, the growth with MALME-3M melanoma is 58.3%; in the assay on MDA-MB-231 breast, 55.2%; in the assay with RXF 393 renal, 25.6%; with SF-268 CNS it was 27.7%; in the assay with SF-295 CNS, 24.3%; in the assay on SF-539 CNS, -9.48% (active). Besides, the growth was 82.2% with UACC-257 melanoma and 42.7% with M14 melanoma.
As for `O=C(NNc1nc2cc(F)cc(F)c2n2cccc12)c1cccnn1`, the growth was 21.7% in the assay with NCI-H23 lung; -3.91% (active) in the assay with NCI-H226 lung; 28.4% in the assay with NCI-H322M lung; 28.2% in the assay on HOP-62 NSCLC; 6.92% (active) in the assay on NCI-H460 lung; 75.4% in the assay on HOP-92 NSCLC. Further, the growth in the assay with NCI-H522 lung was 0.0735% (active); in the assay with A549/ATCC NSCLC, 17.5%; with 786-0 renal, 14.3%; in the assay with COLO 205 colon, 16.3%; in the assay with DU-145 prostate it was 20.8%; in the assay on K-562 leukemia, 12.8%. Also, the growth in the assay on MALME-3M melanoma is 21.4%; in the assay with MDA-MB-231 breast it was 30.2%; in the assay on RXF 393 renal it was 22.3%; in the assay on SF-268 CNS, 12%; with SF-295 CNS, 9.98% (active); with SF-539 CNS, 3.8% (active). Further, the growth in the assay with UACC-257 melanoma was 3.33% (active); in the assay on M14 melanoma, 7.06% (active).

Values taken from PubChem BioAssay (NCI).
